# PubChem BioAssay (NCATS)
# Records with an inconclusive call do not appear. A call without a number means that no potency is given here. Values without a mark were called inactive. The source made the active and inactive calls. The call rests on the fitted dose curve; in most records, active means well fitted curve in the direction sought with a large enough effect; inconclusive means small, poorly fitted or top-dose-only effect, or another doubt; inactive means no such curve, though single readings can be large; an effect the other way counts as inactive or inconclusive.
# Experiments:
# [1] = biological target: Rap guanine nucleotide exchange factor 3 (Homo sapiens) (UniProt O95398); experiment: Confirmatory qHTS for agonist of cAMP-regulated guanine nucleotide exchange factor 3 (EPAC1) (AID 1645881); further: nearly all actives have a fitted effect of over 75% in size; further: potency means the concentration at half of the fitted maximal effect;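 on activation: EPAC1 catalysed release of BODIPY-GDP from Rap1B seen as fluorescence loss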
# Chain of Rap guanine nucleotide exchange factor 3 (Homo sapiens) (O95398 whole entry, looked up): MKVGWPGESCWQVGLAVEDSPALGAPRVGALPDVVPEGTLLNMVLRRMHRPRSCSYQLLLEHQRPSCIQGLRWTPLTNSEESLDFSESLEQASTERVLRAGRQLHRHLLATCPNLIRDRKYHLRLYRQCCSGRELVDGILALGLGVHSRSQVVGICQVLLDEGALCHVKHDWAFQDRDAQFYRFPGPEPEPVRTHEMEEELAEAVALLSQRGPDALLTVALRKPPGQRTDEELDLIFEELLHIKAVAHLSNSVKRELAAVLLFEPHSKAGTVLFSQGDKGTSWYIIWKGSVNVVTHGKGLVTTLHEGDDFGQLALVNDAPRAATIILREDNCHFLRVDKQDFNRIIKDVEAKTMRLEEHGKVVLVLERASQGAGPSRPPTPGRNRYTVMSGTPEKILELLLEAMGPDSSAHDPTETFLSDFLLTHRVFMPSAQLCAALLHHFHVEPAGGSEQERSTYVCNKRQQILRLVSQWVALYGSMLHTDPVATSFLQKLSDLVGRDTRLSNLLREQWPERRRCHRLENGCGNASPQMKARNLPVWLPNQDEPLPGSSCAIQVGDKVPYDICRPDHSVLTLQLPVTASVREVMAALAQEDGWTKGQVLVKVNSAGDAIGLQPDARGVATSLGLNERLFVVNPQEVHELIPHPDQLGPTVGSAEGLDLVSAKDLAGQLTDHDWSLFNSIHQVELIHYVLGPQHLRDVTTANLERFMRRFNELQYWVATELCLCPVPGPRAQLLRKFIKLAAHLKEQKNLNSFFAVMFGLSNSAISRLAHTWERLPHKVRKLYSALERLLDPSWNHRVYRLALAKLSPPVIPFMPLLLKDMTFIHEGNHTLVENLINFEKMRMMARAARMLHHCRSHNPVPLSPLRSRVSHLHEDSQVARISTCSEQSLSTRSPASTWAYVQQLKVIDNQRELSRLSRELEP
# [2] = biological target: Rap guanine nucleotide exchange factor 4 (Homo sapiens) (UniProt Q8WZA2); experiment: Confirmatory qHTS for antagonist of cAMP-regulated guanine nucleotide exchange factor 4 (EPAC2) (AID 1645885); further: nearly all actives have a fitted effect of over 25% in size; further: potency means the concentration at half of the fitted maximal effect
# Chain of Rap guanine nucleotide exchange factor 4 (Homo sapiens) (Q8WZA2 whole entry, looked up): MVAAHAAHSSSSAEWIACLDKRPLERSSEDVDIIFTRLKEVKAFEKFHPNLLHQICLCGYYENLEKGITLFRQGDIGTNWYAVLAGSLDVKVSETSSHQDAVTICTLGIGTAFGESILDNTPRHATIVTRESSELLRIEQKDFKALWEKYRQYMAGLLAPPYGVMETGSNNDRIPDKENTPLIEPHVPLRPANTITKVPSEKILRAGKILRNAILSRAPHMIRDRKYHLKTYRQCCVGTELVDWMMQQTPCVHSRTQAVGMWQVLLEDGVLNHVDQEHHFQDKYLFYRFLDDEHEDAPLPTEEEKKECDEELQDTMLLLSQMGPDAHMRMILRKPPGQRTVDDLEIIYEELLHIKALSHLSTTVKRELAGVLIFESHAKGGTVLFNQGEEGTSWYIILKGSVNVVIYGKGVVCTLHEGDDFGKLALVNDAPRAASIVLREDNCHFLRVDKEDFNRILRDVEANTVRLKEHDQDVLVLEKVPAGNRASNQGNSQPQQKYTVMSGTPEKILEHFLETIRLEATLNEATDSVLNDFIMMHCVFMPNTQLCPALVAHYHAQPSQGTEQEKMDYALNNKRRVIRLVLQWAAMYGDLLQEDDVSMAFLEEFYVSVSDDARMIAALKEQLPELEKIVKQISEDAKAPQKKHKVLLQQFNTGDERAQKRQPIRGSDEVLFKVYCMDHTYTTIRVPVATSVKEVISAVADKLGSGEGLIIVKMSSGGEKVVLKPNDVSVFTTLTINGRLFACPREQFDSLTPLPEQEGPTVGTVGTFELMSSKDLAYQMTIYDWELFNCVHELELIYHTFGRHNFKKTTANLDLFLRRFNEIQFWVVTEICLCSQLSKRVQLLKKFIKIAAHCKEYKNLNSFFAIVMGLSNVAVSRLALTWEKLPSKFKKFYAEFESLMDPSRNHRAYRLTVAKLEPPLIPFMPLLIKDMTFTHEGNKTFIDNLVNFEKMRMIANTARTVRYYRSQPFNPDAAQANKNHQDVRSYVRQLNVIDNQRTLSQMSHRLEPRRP
# [3] = biological target: Rap guanine nucleotide exchange factor 3 (Homo sapiens) (UniProt O95398); experiment: Counterscreen qHTS for agonist of cAMP-regulated guanine nucleotide exchange factor 3 (EPAC1) (AID 1645889); further: nearly all actives have a fitted effect of over 40% in size; further: potency means the concentration at half of the fitted maximal effect
# Procedure, shortened: (§1)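 Measured: fluorescence of BODIPY-GDP bound to Rap1B, which falls as exchange proceeds. Conditions include 50 uM competing GDP, 5 and 30 min reads, and a later cAMP challenge for antagonist detection.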
# [4] = biological target: Rap guanine nucleotide exchange factor 3 (Homo sapiens) (UniProt O95398); experiment: Counterscreen qHTS for antagonist of cAMP-regulated guanine nucleotide exchange factor 3 (EPAC1) (AID 1645888);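 further: fluorescence loss as bound BODIPY-GDP is released from Rap1B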
# Procedure, shortened: as §1
compound,measurement,setting,value
Cc1ccc(C2CC2/C(=N/O)c2ccc(F)cc2)cc1 (configuration not stated),Potency,[1],inactive
same,Potency,[2],37.9 µM (active)
same,Potency,[3],inactive
CN(C)c1ccc(/C=C2\C(=N)N3N=C(CC(=O)N4CCCCC4)SC3=NC2=O)cc1,Potency,[1],inactive
same,Potency,[2],inactive
same,Potency,[4],inactive
same,Potency,[3],inactive
CC(=O)NC(c1cccc(F)c1)c1nc(/C=C/c2ccccc2)cs1 (configuration not stated),Potency,[1],inactive
same,Potency,[4],inactive
Cc1ccc(SCC(=O)Nc2ccccc2N2CCOCC2)cc1,Potency,[1],inactive
same,Potency,[2],inactive
same,Potency,[4],inactive
same,Potency,[3],inactive
CN(Nc1cccc(Cl)c1)c1cccc(Cl)c1,Potency,[1],inactive
same,Potency,[4],inactive
CN(CC(=O)Nc1cccc(F)c1)C(=O)/C=C/c1cc(Br)ccc1OC(F)F,Potency,[1],inactive
same,Potency,[4],inactive
CCCN1C(=O)c2[nH]nc(-c3ccc(F)cc3)c2C1c1ccc(O)c(OCC)c1 (configuration not stated),Potency,[1],inactive
same,Potency,[2],inactive
same,Potency,[3],inactive
O=C1Nc2ccccc2/C1=N\N=C\c1ccc(O)c(O)c1,Potency,[1],inactive
same,Potency,[4],inactive
CC1=CC(C)(C)N2C(=O)C(=Nc3ccc(O)cc3)c3cccc1c32,Potency,[1],inactive
same,Potency,[2],inactive
same,Potency,[4],inactive
same,Potency,[3],inactive
COc1ccc(OC)c(NC(=O)CSc2nccn2-c2cc(C)cc(C)c2)c1,Potency,[1],inactive
same,Potency,[2],inactive
same,Potency,[4],inactive
same,Potency,[3],inactive
COC(=O)CN(c1nc(C)c(Br)c(OC)n1)S(=O)(=O)c1ccccc1,Potency,[1],inactive
same,Potency,[4],inactive
COc1ccccc1/C=C(/C(=O)OCC(=O)Nc1ccc(N(C)C)cc1)c1ccccc1,Potency,[1],inactive
same,Potency,[2],5.36 µM (active)
same,Potency,[4],inactive
same,Potency,[3],inactive
COc1ccc(NC(=O)c2cc(-c3cc(Cl)ccc3C)n[nH]2)cn1,Potency,[1],inactive
same,Potency,[4],inactive
S=C(Nc1ccc2nsnc2c1)N1CCCCC1,Potency,[1],inactive
same,Potency,[4],inactive
Clc1ccc(CSc2nnc(-c3ccccn3)n2Cc2ccco2)cc1Cl,Potency,[1],inactive
same,Potency,[4],inactive
Cn1cccc1/C=C1\SC(=S)N(NC(=O)c2cccc(Cl)c2)C1=O,Potency,[1],inactive
same,Potency,[2],inactive
same,Potency,[4],inactive
same,Potency,[3],inactive
CCOc1ccc(C2C3=C(CCCC3=O)Nc3ccc4ncccc4c32)cc1 (configuration not stated),Potency,[1],inactive
same,"activity change, negative = inhibition",[4],-12.5% [at 30.8 µM]
COC(=O)C1=CN(c2c(C)cc(C)cc2C)C(N)=C(C#N)C1c1ccccc1 (configuration not stated),Potency,[1],inactive
same,Potency,[4],inactive
CC(C)C(NC(=O)C1CC(=O)N(Cc2ccccc2)C1)c1nc2ccccc2[nH]1 (configuration not stated),Potency,[1],inactive
same,Potency,[2],inactive
same,Potency,[4],inactive
same,Potency,[3],inactive
COC(=O)c1ccc2nc(-c3cccc(Br)c3)c(Cc3ccccc3)n2c1,Potency,[1],inactive
same,Potency,[4],inactive
Cc1ccc(CNC(=O)c2cccc3c2C(=O)c2ccc(N4CCCCC4)cc2S3(=O)=O)cc1,Potency,[1],11.2 µM (active)
same,Potency,[2],inactive
same,"activity change, negative = inhibition",[4],-7.83% [at 30.8 µM]
same,Potency,[3],11.2 µM (active)
O=C(O)c1ccc(NS(=O)(=O)c2ccc3c(c2)C2C=CCC2C(c2ccccc2F)N3)cc1 (configuration not stated),Potency,[1],inactive
same,Potency,[2],75.7 µM (active)
same,Potency,[4],inactive
same,Potency,[3],44.7 µM (active)
Cc1nc(NC(=O)c2c(-c3ccccc3)c(-c3ccccc3)nn(C)c2=O)sc1C,Potency,[1],inactive
same,Potency,[2],inactive
same,Potency,[4],inactive
same,Potency,[3],inactive
Cc1cccc2sc(N(Cc3cccnc3)C(=O)c3cccs3)nc12,Potency,[1],inactive
same,Potency,[2],inactive
same,Potency,[4],inactive
same,Potency,[3],25.1 µM (active)
COc1cc(N)ccc1-c1cc2ccccc2oc1=O,Potency,[1],inactive
same,Potency,[4],inactive
Cc1ccc2nc(-c3ccccc3)c(Cc3cccc(Cl)c3)n2c1,Potency,[1],inactive
same,Potency,[4],inactive
O=C(/C=C/c1ccco1)Oc1cc(Br)cc(/C=N/NC(=O)c2ccccc2O)c1,Potency,[1],inactive
same,Potency,[4],inactive
Cc1ccc2c(c1)OC(=O)CC2c1ccccc1 (configuration not stated),Potency,[1],inactive
same,Potency,[4],inactive
CN(CC(=O)Nc1ccc(Cl)c(C(F)(F)F)c1)C(=O)c1ccc2c(c1)OCCO2,Potency,[1],inactive
same,Potency,[2],inactive
same,Potency,[4],inactive
same,Potency,[3],inactive
COc1ccc(C2CC(=O)Oc3cc(C)c(Cl)cc32)cc1 (configuration not stated),Potency,[1],inactive
same,Potency,[4],inactive
O=C(Nc1ccc(F)cc1)c1cccc(N2C(=O)C3C4C=CC(C5CC45)C3C2=O)c1 (configuration not stated),Potency,[1],inactive
same,Potency,[4],inactive
Cc1cc(N(CCO)Cc2ccccc2)n2nc(-c3ccc(C(C)(C)C)cc3)nc2n1,Potency,[1],inactive
same,Potency,[2],inactive
same,Potency,[4],inactive
same,Potency,[3],inactive
COc1ccc(NC(=O)COC(=O)CCCOc2ccc(Cl)cc2Cl)cc1Cl,Potency,[1],inactive
same,Potency,[2],6.01 µM (active)
same,Potency,[4],inactive
same,Potency,[3],inactive
COc1ccc(C2=CC3=C(Br)C(=O)C(C)(OC(=O)c4cccs4)C(=O)C3=CO2)cc1 (configuration not stated),Potency,[1],inactive
same,Potency,[4],inactive
CC1=Nc2ccccc2/C1=C/c1sc(=N)n(-c2nccs2)c1O,Potency,[1],inactive
same,Potency,[2],inactive
same,Potency,[4],inactive
same,Potency,[3],56.2 µM (active)
Cc1cccc(Cn2nnc3c(=O)[nH]c(C4CCCN(C(=O)c5ccc(C(C)(C)C)cc5)C4)nc32)c1 (configuration not stated),Potency,[1],inactive
same,outcome,[2],inactive [at 12.7 µM]
same,Potency,[3],inactive
O=C1OC(Cc2ccccc2)(c2ccccc2)c2ccccc21 (configuration not stated),Potency,[1],inactive
same,Potency,[2],inactive
same,Potency,[4],inactive
same,Potency,[3],inactive
Cn1cc(/C=C/c2cc[n+](C)cc2)c2cc(F)ccc21,Potency,[1],inactive
same,Potency,[2],inactive
same,Potency,[4],inactive
same,Potency,[3],inactive
CC(C)(C)c1cc(NCCCn2ccnc2)n2ncc(-c3ccccc3)c2n1,Potency,[1],inactive
same,Potency,[2],inactive
same,Potency,[3],inactive
COc1ccc(S(=O)(=O)N2CCCC2)c(Cl)c1Cl,Potency,[1],inactive
same,"activity change, negative = inhibition",[4],12.2% [at 30.8 µM]
same,activation,[3],0.265% [at 30.8 µM]
C=CCN(CC=C)Cc1cc(=O)oc2cc(C)cc(C)c12,Potency,[1],inactive
same,"activity change, negative = inhibition",[4],-4% [at 30.8 µM]
CCOC(=O)C1=C(c2ccccc2)c2ccccc2OC1C(=O)OCC (configuration not stated),Potency,[1],inactive
same,"activity change, negative = inhibition",[4],-22.2% [at 30.8 µM]
same,activation,[3],24.5% [at 30.8 µM]
COC(=O)c1ccc2nc(-c3ccco3)c(Cc3cccc(F)c3)n2c1,Potency,[1],inactive
same,Potency,[4],inactive
same,Potency,[3],inactive
CCCCc1c(C)nc2ccccc2c1SCCC#N,Potency,[1],inactive
same,"activity change, negative = inhibition",[4],-10% [at 30.8 µM]
CCC(=O)N(CCC(Cc1ccccc1)c1ccco1)Cc1ccco1 (configuration not stated),Potency,[1],inactive
same,Potency,[4],inactive
same,Potency,[3],inactive
O=C(O)c1cccc(Cn2c(Cl)c(/C=N/NC(=O)c3cc4ccccc4cc3O)sc2=O)c1,Potency,[1],inactive
same,Potency,[4],inactive
COC(=O)c1ccc2nc(-c3ccc(Cl)cc3)c(Cc3ccccc3OC)n2c1,Potency,[1],inactive
same,Potency,[4],inactive
same,Potency,[3],inactive
COC(=O)c1ccc2nc(-c3ccc(Cl)cc3)c(Cc3ccsc3)n2c1,Potency,[1],inactive
same,Potency,[4],inactive
same,Potency,[3],inactive
Cc1ccc(S(=O)(=O)CC(=O)c2cc3cccc(C)c3oc2=O)cc1,Potency,[1],inactive
same,Potency,[4],inactive
same,Potency,[3],inactive
COc1ccc(C(=O)c2oc3ccc(OC)cc3c2N)cc1,Potency,[1],inactive
same,Potency,[4],inactive
same,Potency,[3],inactive
Cc1ccccc1C1CC(=O)c2ccccc2C1C (configuration not stated),Potency,[1],inactive
same,Potency,[4],inactive
same,Potency,[3],inactive
CCOC(=O)C1=C(C)N(C)C(C)=C(C(=O)OCC)C1c1ccc(Cl)cc1,Potency,[1],inactive
same,Potency,[4],inactive
same,Potency,[3],inactive
CCC(CC)C(=O)Nc1nc(-c2ccc3c(c2)CCN3C(=O)C2CC2)c(C)s1,Potency,[1],inactive
same,"activity change, negative = inhibition",[4],-24% [at 30.8 µM]
same,activation,[3],26.5% [at 30.8 µM]
COc1ccc(C(=O)Oc2ccc(/C=N/Nc3ccc(Cl)c(C(=O)O)c3)cc2OC)cc1,Potency,[1],inactive
same,Potency,[4],inactive
O=C1N(c2ccc(Cl)cc2)C(c2ccccc2)N2CCCN12 (configuration not stated),Potency,[1],inactive
same,Potency,[4],inactive
Cn1ccc2c(-c3ccc(C(C)(C)C)cc3)cc3c(c21)C1CCC3O1 (configuration not stated),Potency,[1],inactive
same,Potency,[4],inactive
same,Potency,[3],inactive
COc1ccc(C(=O)/C=C/c2ccccc2)c(OC)c1,Potency,[1],inactive
same,Potency,[4],inactive
COc1ccccc1CNC(=O)C1(C)CCN1Cc1ccc2ccccc2c1 (configuration not stated),Potency,[1],inactive
same,Potency,[4],inactive
same,Potency,[3],inactive
